Common to all, as to set-up: scale not given: direction of the effect not stated beside the values
Assay [1] has as its target Protein translocase subunit SecA (Escherichia coli (strain K12)) (UniProt P10408). As to the kind of experiment: Assay to Identify E. coli SecA ATPase Inhibitors. It is filed as functional. Particulars: 30 µM.
The target in assay [2] is T1, Ubiquitin-activating enzyme e1, putative (Leishmania donovani (strain BPK282A1)) (UniProt E9BSI1).
T1 sequence (whole entry): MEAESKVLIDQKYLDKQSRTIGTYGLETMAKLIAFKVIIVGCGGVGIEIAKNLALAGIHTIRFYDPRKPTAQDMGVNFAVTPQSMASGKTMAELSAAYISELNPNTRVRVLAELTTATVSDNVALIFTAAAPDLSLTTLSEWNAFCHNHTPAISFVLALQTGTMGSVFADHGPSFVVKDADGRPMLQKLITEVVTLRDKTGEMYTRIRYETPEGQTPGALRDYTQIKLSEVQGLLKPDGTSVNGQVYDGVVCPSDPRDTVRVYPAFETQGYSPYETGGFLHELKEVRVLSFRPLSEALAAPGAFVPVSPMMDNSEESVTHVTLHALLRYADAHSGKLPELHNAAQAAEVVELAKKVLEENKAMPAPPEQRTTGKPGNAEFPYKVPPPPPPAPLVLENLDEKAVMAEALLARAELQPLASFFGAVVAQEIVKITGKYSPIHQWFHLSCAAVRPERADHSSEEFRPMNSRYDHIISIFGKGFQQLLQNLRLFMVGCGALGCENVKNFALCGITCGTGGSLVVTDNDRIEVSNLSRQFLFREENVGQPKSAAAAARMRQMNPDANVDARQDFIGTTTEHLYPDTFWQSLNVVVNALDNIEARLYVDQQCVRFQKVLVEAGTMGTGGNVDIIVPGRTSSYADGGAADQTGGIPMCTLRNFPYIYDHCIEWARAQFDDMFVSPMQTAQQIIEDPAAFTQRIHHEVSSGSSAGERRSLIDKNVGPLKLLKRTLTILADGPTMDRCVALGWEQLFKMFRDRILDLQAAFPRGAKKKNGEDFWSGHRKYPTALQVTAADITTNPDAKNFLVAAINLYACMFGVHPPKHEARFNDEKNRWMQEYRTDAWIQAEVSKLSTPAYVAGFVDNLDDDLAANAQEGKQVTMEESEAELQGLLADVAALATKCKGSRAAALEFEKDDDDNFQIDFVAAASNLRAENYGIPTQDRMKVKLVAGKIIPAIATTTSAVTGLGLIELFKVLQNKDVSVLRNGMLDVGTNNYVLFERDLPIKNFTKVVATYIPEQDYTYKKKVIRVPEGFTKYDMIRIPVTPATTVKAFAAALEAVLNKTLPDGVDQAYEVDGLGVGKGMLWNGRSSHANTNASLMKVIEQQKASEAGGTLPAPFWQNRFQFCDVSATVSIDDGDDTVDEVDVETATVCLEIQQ
As to the kind of experiment: Leishmania donovani Ubiquitin Activating Enzyme (LdE1). It counts as functional. The following applies: 30 µM.

For assay [3], the target named is AMP-activated protein kinase, AMPK (Homo sapiens) (UniProt P54646+O43741+P54619+Q9UGJ0+Q9Y478+Q13131+Q9UGI9). As to the kind of experiment: AMP-dependent Kinase enzyme assay. An in vitro enzyme assay that detects ADP turnover that is directly proportional to AMPK activity. This uses naive AMPK that is activated during the assay with MK-8722. It is filed as functional. Particulars: 30 µM.

In assay [4] the target is Sialic acid-binding Ig-like lectin 9 (Homo sapiens) (UniProt Q9Y336). As to the kind of experiment: Hs-Siglec9 ALPHAscreen SOP 20170721. Particulars: 10 µM.
Sequence of Sialic acid-binding Ig-like lectin 9 (Homo sapiens) (Q9Y336 whole entry): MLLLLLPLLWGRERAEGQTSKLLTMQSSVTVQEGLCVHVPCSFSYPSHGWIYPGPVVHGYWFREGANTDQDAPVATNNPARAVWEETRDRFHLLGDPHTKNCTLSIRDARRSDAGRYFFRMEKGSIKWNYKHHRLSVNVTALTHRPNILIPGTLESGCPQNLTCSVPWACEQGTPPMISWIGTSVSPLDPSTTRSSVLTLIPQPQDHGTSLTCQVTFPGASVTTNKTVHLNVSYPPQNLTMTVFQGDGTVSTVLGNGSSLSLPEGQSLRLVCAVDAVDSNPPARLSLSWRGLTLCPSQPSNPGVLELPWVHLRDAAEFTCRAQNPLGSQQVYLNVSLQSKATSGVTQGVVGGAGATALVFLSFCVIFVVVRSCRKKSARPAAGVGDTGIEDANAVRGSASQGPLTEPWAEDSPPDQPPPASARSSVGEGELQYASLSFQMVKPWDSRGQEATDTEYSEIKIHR
The next assay relates to Trypanosoma cruzi. As to the kind of experiment: Trypanosoma cruzi phosphomannomutase and mannose-1-phosphate guanylyltransferase assay. It counts as functional. Particulars: 10 µM.
The target in assay [5] is T2, Arginase-2, mitochondrial (Homo sapiens) (UniProt P78540).
T2 sequence (whole entry): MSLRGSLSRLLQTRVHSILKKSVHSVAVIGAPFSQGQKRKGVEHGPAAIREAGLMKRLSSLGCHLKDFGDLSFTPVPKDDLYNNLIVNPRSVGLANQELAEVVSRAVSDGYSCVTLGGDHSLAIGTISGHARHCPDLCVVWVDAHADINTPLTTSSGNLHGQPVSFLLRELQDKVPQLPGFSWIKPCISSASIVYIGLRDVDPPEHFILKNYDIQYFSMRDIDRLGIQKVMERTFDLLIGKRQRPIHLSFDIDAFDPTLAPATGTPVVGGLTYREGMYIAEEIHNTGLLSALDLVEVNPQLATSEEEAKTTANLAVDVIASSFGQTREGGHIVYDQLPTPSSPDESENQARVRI
As to the kind of experiment: in vitro enzyme assay to detect the production of urea directly proportional to the activity of Arginase II. Also: in the data most compounds retested in dose-response had high values. It is filed as functional. The following applies: 33.3 µM.

The target in assay [6] is T3, Proteasome subunit beta (Trypanosoma cruzi) (UniProt O96673).
T3 sequence (whole entry): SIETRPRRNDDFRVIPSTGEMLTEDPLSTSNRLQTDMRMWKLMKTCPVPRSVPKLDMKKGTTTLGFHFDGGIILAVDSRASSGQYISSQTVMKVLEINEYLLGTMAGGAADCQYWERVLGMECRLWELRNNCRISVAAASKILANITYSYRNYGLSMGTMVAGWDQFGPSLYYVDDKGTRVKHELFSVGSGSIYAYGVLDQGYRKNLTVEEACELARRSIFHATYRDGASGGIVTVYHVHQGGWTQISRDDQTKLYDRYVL
As to the kind of experiment: Trypanosoma cruzi proteasome chymotrypsin-like activity (TcProtChymo) assay. Also: in the data most compounds retested in dose-response had high values. It counts as functional. Particulars: 9.37 µM.

The species named for a further assay is Homo sapiens. As to the kind of experiment: To identify inhibition of the IFN signalling (Jak-Stat) pathway via expression of an eGFP reporter gene under the control of an IFN-stimulated response element (ISRE) containing MxA promoter. The following applies: 30 µM. It is filed as functional.
In assay [7] the target is T4, Tyrosyl-tRNA synthetase, putative (Trypanosoma cruzi (strain CL Brener)) (UniProt Q4DSP6).
T4 sequence (whole entry): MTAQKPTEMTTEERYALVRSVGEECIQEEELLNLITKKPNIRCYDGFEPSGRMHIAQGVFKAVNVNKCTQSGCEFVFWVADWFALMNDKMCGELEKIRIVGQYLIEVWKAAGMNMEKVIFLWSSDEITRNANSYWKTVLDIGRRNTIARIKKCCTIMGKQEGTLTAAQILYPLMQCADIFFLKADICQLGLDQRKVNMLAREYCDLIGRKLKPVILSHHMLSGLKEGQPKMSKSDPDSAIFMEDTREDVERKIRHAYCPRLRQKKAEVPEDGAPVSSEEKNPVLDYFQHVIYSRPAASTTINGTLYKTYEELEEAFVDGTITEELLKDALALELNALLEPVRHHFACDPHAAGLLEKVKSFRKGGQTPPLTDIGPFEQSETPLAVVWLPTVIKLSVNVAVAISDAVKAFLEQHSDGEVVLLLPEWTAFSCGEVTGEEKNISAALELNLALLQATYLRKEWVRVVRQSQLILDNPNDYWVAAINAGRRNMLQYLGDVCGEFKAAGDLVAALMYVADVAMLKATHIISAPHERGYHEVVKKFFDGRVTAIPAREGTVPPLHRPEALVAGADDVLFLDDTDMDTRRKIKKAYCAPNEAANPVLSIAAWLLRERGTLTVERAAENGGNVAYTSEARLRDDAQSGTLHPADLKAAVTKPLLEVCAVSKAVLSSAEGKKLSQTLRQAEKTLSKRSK
As to the kind of experiment: Trypanosoma cruzi tyrosyl tRNA synthetase (TcYRS) _High Tyrosine SOP. Also: in the data most compounds retested in dose-response had high values. Particulars: 30 µM. It is filed as functional.

Assay [8] deals with T4, Tyrosyl-tRNA synthetase, putative (Trypanosoma cruzi (strain CL Brener)). As to the kind of experiment: Trypanosoma cruzi tyrosyl tRNA synthetase (TcYRS) SOP. It is filed as functional. The following applies: 30 µM.
Assay [9] concerns the target Chromo domain-containing protein 1 (Saccharomyces cerevisiae (strain ATCC 204508 / S288c) (Baker's yeast)) (UniProt P32657). As to the kind of experiment: ScCHD-1 Enzyme Inhibition Assay. Also: in the data most compounds retested in dose-response had high values. It counts as functional. Particulars: 30 µM.

For some assays here: Entries with a potency or affinity are not part of this list.

Sequence of Chromo domain-containing protein 1 (Saccharomyces cerevisiae (strain ATCC 204508 / S288c) (Baker's yeast)) (P32657 whole entry, the tested form may be a part): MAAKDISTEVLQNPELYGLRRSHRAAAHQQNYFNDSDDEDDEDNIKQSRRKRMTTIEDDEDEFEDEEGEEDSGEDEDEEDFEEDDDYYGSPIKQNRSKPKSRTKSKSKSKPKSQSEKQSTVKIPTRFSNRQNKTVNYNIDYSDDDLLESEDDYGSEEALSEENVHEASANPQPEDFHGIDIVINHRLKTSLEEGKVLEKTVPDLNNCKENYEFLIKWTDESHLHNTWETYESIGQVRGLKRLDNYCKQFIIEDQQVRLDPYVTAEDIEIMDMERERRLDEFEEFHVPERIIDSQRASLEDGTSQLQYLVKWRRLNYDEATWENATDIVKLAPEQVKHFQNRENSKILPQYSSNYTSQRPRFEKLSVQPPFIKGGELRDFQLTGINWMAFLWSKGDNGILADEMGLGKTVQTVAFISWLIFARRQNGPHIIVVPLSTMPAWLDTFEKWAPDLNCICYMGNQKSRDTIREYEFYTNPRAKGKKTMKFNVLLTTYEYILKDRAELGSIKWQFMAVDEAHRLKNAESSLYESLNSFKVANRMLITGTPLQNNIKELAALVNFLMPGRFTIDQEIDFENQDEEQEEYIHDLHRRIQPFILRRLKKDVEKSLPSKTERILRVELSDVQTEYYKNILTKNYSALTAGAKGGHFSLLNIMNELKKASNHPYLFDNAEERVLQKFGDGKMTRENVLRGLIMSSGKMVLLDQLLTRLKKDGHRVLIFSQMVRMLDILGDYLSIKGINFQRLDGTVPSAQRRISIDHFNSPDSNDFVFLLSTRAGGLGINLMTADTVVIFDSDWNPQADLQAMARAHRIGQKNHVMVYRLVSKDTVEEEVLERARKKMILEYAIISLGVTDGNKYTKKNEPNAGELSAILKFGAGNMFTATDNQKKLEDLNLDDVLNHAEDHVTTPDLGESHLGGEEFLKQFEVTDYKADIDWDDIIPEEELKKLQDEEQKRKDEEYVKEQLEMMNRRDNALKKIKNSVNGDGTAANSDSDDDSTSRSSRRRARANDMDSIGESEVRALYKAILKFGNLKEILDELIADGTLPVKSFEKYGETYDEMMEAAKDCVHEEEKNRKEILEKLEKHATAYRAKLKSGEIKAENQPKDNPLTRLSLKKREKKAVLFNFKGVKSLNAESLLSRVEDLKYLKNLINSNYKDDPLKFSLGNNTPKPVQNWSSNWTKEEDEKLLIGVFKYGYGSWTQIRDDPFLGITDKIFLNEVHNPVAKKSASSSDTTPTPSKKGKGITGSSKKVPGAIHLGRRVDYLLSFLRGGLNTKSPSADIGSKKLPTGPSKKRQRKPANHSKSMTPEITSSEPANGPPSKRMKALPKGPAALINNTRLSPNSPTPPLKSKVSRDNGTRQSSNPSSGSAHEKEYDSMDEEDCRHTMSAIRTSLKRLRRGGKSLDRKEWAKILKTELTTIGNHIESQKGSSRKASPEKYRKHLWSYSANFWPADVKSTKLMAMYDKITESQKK
Sequence of Protein translocase subunit SecA (Escherichia coli (strain K12)) (P10408 whole entry): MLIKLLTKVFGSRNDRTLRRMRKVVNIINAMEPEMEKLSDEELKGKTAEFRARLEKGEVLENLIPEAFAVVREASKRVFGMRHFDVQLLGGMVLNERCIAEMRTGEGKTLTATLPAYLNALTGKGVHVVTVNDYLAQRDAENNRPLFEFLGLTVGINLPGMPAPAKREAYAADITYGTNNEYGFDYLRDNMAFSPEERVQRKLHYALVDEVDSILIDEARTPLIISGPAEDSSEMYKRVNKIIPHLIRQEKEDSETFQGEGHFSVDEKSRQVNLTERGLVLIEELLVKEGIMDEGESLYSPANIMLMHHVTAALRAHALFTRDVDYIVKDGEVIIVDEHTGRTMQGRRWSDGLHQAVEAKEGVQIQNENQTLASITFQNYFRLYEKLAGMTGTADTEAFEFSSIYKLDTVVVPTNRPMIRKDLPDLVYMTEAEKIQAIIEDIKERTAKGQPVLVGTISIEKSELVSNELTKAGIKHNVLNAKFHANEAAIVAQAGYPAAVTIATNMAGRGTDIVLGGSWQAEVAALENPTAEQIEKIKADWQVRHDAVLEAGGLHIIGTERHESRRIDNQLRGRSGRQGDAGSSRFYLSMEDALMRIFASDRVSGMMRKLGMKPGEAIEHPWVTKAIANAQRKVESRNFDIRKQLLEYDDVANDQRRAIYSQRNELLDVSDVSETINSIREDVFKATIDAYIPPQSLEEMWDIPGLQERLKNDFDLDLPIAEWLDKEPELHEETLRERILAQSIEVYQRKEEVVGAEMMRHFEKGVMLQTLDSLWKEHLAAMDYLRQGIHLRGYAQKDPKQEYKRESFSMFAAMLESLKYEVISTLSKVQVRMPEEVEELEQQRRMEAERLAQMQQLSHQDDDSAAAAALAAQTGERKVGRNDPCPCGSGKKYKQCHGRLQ

As for `CC(=O)N1CCCCC1c1cc(C(=O)N2CCOCC2)[nH]n1` (stereo not given), the Percent Effect is -1.41% in [1]; 14.9% in assay [2]; 11% in assay [3]; -1.29% in assay [4]; -1.38% with Trypanosoma cruzi; -0.232% in assay [5]. Also, the Percent Effect in assay [6] is 6.86%; in the assay listed under Homo sapiens it was 2.98%; in assay [7], 5.38%; in assay [8], 14.3%; in [9] it was -10.1%.

For the compound `O=C(NCC(Cc1cccc(F)c1)N1CCCC1=O)c1ccccc1` (stereo not given), the Percent Effect is -6.41% in [1]; -5.48% in assay [2]; 27.6% in [3]; -11% in assay [4]; -5.68% with Trypanosoma cruzi; 0% in [5]. In addition, the Percent Effect in [6] was 13.1%; in the assay filed under Homo sapiens, 6.32%; in assay [7], 1.07%; in assay [8], 5%; in assay [9], -2.23%.

With `NC(=O)COc1ccc(CNCc2ccc(F)c(F)c2)cc1`, the Percent Effect in assay [1] is -4.2%; in assay [2] it was 6.94%; in assay [3], 2.35%; in assay [4], -0.752%; with Trypanosoma cruzi, 0.486%; in [5] it was 3.53%. Also, the Percent Effect in [6] was 11.2%; in the assay filed under Homo sapiens, -7.28%; in [7] it was 7.37%; in assay [8] it was 7.69%; in [9], -2.75%.

For `Cc1nc(CNC(=O)NCC(O)c2cccc(Cl)c2)cs1` (stereo not given), the Percent Effect was -1.26% in assay [1]; 2.7% in assay [2]; -4.33% in assay [3]; 3.81% in [4]; -8.69% in the assay with Trypanosoma cruzi; -4.29% in assay [5]. Besides, the Percent Effect is 23.4% in assay [6]; 6.47% in the assay filed under Homo sapiens; 0.529% in assay [7]; 4.88% in [8]; -3.89% in assay [9].

For `COCc1ccccc1C(=O)NCCCN1CCCC1C(=O)N(C)C` (stereo not given), the Percent Effect is 0.173% in assay [1]; 8.22% in assay [2]; -7.48% in assay [3]; 6.16% in assay [4]; 2.94% with Trypanosoma cruzi; -2.27% in [5]. Further, the Percent Effect in assay [6] is 15.8%; in the assay listed under Homo sapiens, 13.9%; in [7], 3.23%; in assay [8] it was 12.5%; in assay [9] it was -6.47%.

On to `CC(C)N1CCC(N2CCN(C3CCC3)CC2CCO)CC1` (stereo not given), for which the Percent Effect in assay [1] was -2.22%; in [2], 1.39%; in assay [3] it was -21.6%; in assay [4], 12%; in the assay with Trypanosoma cruzi, 5.73%; in [5], 20.8%. Besides, the Percent Effect was -1.75% in assay [6]; -10.3% in the assay listed under Homo sapiens; 2.1% in [7]; 5.13% in assay [8]; 0.447% in assay [9].

Turning to `CCc1cc(NC2CCN(S(C)(=O)=O)CC2)n2nc(C)c(C)c2n1`, the Percent Effect in assay [1] is 0.159%; in assay [2], 4.17%; in [3], 4.89%; in assay [4] it was -1.11%; in the assay on Trypanosoma cruzi, -4.37%; in assay [5] it was -2.21%. In addition, the Percent Effect in assay [6] is 22.6%; in the assay filed under Homo sapiens, 5.75%; in assay [7], -10.5%; in assay [8], 2.56%; in [9], -1.42%.

Consider `COc1cccc(CN(C)C(=O)CCC(=O)c2ccc(Cl)cc2)c1OC`, for which the Percent Effect in [1] is -3.29%; in [2] it was -5.48%; in assay [3], -3.03%; in [4], 3.31%; in the assay on Trypanosoma cruzi it was -0.992%; in assay [5], -7.58%. Besides, the Percent Effect is 6.59% in assay [6]; 17% in the assay listed under Homo sapiens; 1.04% in assay [7]; 8.64% in assay [8]; -4.85% in [9].

On to `Cc1c(C)n(-c2ccccn2)c2nc3c(c(N)c12)CCCC3`, for which the Percent Effect in assay [1] is -1.37%; in assay [2] it was -14.7%; in assay [3], 7.92%; in [4] it was 7.22%; with Trypanosoma cruzi, -3.34%; in assay [5] it was -10%. Moreover, the Percent Effect in assay [6] was 25.1%; in the assay listed under Homo sapiens it was 5.7%; in assay [7] it was 1.06%; in assay [8] it was -51.3%; in assay [9], -7.7%.

As to `O=C(NCCN1CCC(c2cccs2)CC1)c1ccccc1C(F)(F)F`, the Percent Effect in [1] was -3.22%; in assay [2], 8.22%; in assay [3], 0.699%; in assay [4], 8.89%; with Trypanosoma cruzi it was 5.09%; in [5], 17.7%. Moreover, the Percent Effect in assay [6] was 17.2%; in the assay filed under Homo sapiens, 3.57%; in assay [7], 5.38%; in assay [8], 12.5%; in [9] it was -4.65%.

These data come from ChEMBL document CHEMBL3988442, “University of Dundee, Small-Polar-MMV Screening Library” (2021).
